# 12-LOX inh: ALOX12 (human) lipoxygenase inhibition. P18054. purified 12hLO, xylenol orange hydroperoxide absorbance. Potency, µM (series often up to 108 µM), without a hit: at the top dose activity change, negative = inhibition, hits mostly inhibitors. hit rate 1.1% among 580,000; also: % is scaled to controls: 0 for no effect and ±100 for the full control effect
#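 Purified human 12hLO (150 nM final) in 25 mM Hepes, 0.01% Triton X-100, pH 7.0 was preincubated 15 min at room temperature with compound. Then 40 uM arachidonic acid was added, 30 min. Hydroperoxide was read by Fe-XO absorbance ratio 573/405 nm.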
# BAZ2B inh: blocks human BAZ2B | Q9UIF8 | AlphaScreen BAZ2B-H3K14Ac peptide displacement | Potency, µM (series often up to 114 µM), without a hit: top-dose activity change, negative = inhibition, actives largely listed as inhibitors | hit rate 4.4% among 360,000; also: % is scaled to controls: 0 for no effect and ±100 for the full control effect; nearly all actives have a fitted effect of over 60% in size
#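 Inhibition is scored as reduced AlphaScreen emission. The BAZ2B/b-H3(5-23)K14Ac complex (50 nM each) in PBS pH 7.4, 0.01% Tween-20 meets compound (up to 110 uM) for 30 min at RT before bead addition.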
# PLK1 PBD block: blocks phosphopeptide binding to human PLK1 polo-box domain; Plk1 PBD binding of FITC phosphopeptide, fluorescence polarization; Potency, µM, for the others: max response, negative = inhibition, actives largely listed as inhibitors; hit rate 2.8% among 360,000; AID 720504; also: series mostly up to about 57 µM; % is scaled to controls: 0 for no effect and ±100 for the full control effect; nearly all actives have a fitted effect of over 65% in size
# Target sequence (P53350 whole entry, looked up, the tested form may be a part): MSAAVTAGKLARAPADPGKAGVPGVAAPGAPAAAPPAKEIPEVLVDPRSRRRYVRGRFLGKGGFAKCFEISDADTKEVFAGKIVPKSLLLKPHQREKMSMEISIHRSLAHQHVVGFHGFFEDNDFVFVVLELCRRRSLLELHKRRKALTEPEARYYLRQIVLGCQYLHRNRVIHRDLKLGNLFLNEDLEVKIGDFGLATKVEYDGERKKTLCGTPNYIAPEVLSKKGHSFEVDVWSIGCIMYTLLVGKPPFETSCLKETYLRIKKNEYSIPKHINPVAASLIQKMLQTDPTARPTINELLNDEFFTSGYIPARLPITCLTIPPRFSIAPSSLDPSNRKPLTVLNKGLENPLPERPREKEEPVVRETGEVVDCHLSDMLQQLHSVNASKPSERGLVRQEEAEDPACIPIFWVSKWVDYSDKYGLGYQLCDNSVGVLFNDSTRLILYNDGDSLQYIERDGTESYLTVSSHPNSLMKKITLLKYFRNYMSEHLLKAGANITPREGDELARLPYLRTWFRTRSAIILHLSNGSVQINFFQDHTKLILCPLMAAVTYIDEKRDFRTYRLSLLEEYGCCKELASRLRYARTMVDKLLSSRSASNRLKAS
# HP1b binding inh: blocks HP1-beta chromodomain binding to methylated histone tails | hit rate 0.56% among 390,000 | P83916 | Potency, µM (highest dose often 114 µM), for inactives: at the top dose activity change, negative = inhibition, usual class: inhibitors | AlphaScreen HP1-beta / biotin-H3K9me3 peptide binding; also: nearly all actives have a fitted effect of over 70% in size
#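 HP1-beta protein (50 nM final) preincubated 30 min at room temperature with biotinylated H3(1-18)K9me3 peptide (50 nM) in PBS pH 7.4, 0.01% Tween-20, then compound added for 30 min. AlphaScreen streptavidin donor/nickel chelate acceptor beads (10 ug/mL final), 30 min dark, luminescence read.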
# G9a inh: inhibitors of human histone lysine methyltransferase G9a. Potency, µM (doses to about 102 µM), without a hit: top-dose activity, negative = inhibition, usual class: inhibitors. hit rate 8.8% among 350,000. G9a H3K9 monomethylation, AlphaScreen, 2 h. Q96KQ7; also: % is scaled to controls: 0 for no effect and ±100 for the full control effect; nearly all actives have a fitted effect of over 75% in size
#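 Using a bead-based AlphaScreen, monomethylated H3K9 product from 2 h room-temperature reactions (G9a 20 nM, peptide 500 nM, SAM 20 uM) was detected with 0.5 ug/mL rabbit anti-H3K9me1 antibody.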
# JMJD2A Tudor inh: blocks the human JMJD2A Tudor domain. O75164. AlphaScreen JMJD2A-Tudor / H3K4me3 peptide binding. Potency, µM (top dose mostly 114 µM), for inactives: at the highest dose activity change, negative = inhibition, actives largely listed as inhibitors. hit rate 4.4% among 390,000; also: % is scaled to controls: 0 for no effect and ±100 for the full control effect; nearly all actives have a fitted effect of over 50% in size
# Starred values were filed as active, the others as inactive; i = inactive; ? = inconclusive; . = no result shown; [ ] = another dose, or the depositor's remark. Hits are enriched below; roughly 9% of the tested compounds scored in any of these assays. Calls follow the shape of the dose curve; as a rule, active = well fitted curve in the direction sought with a large enough effect; inconclusive = small, poorly fitted or top-dose-only effect, or another doubt; inactive = no such curve, though single readings can be large; an effect the other way counts as inactive or inconclusive. Potency is read from the fitted curve at half-maximal effect.
SMILES,12-LOX inh,BAZ2B inh,PLK1 PBD block,HP1b binding inh,G9a inh,JMJD2A Tudor inh
O=C(C=C(Sc1ccccc1)Sc1ccccc1)C(F)(F)F,35.5µM*,.,.,.,.,.
Cc1cc(C)cc(N(CC(=O)NC(C)(C)C)C(=O)CCC(=O)Nc2ccccn2)c1,5.6%,?,-24.3%,24.9%,.,-8.2%
O=S(=O)(Nc1ccc(-c2cn3c(n2)SCC3)cc1)c1cccs1,-3.9%,-27.4%,?,1.7%,35.5µM*,-30.8%
CC1CCCC(C)N1S(=O)(=O)c1ccc(S(=O)(=O)NCc2ccccc2)cc1 (configuration not stated),6.8%,-2.7%,-1.9%,9.9%,?,-1.7%
COc1cccc(NC(=O)Cn2c(=O)n(CCCC(=O)NCc3ccc4c(c3)OCO4)c(=O)c3ccccc32)c1,-2.0%,2.6%,.,3.0%,6.3%[59 µM],-12.6%
CCc1nnc(NC(=O)c2ccc(-c3ccc(C(C)=O)cc3)o2)s1,-3.8%,-5.0%,-0.4%,20.1%,-7.7%[12.7 µM],-27.2%
O=C(CSc1nc2ccccc2c(=O)n1NC(=O)c1ccccc1)c1ccccc1,-0.1%,-24.1%,-9.2%,-1.0%,-31.7%,-28.8%
C=CCn1cccc(C(=O)Nc2ccc(Cl)cc2)c1=O,3.5%,9.5%,-1.3%,45.7%,9.8%,13.7%
Cc1cccc(OCc2nc(C#N)c(N3CCCC3)o2)c1,-3.8%,39.8µM*,0.5%,?,.,-35.4%
Cc1ccc(C(=O)NCCSc2c(C)[nH]c3ccccc23)cc1[N+](=O)[O-],?,?,-0.2%,3.7%,50.1µM*,?
Cc1ccc2c(CN(C)CCOc3ccc(Cl)cc3)cc(=O)oc2c1,35.5µM*,.,.,.,.,.
COCCN(C(=O)CSc1nnc(C)n1Cc1ccccc1)c1c(N)n(CC(C)C)c(=O)[nH]c1=O,-6.6%,-15.4%,?,-3.2%,3.2%,79.4µM*
CCOC(=O)CSc1nc(N2CCCCC2)c2c(c1C#N)CCCC2,4.5%,.,.,.,.,.
O=C(O)c1ccc(/C=N/N2CCN(Cc3cccc4ccccc34)CC2)cc1,-0.8%,-32.9%,-6.7%,-13.4%,44.7µM*,-35.2%
O=C(Nc1nc(-c2ccccn2)cs1)c1ccc(-c2ccccc2F)o1,79.8%,79.4µM*,-9.7%,38.9%,43.1%[12.7 µM],?
COc1ccc(C(CC(=O)N2CCOCC2)c2c(OC)cc(OC)c3ccc(=O)oc23)cc1 (configuration not stated),-15.9%,-6.5%,-8.1%,17.9%,-5.4%[12.7 µM],-3.4%
CCN(CC)CCN1C(=O)C(=O)/C(=C(/O)c2ccc(C)cc2)C1c1cccnc1 (configuration not stated),0.0%,-38.6%,-0.9%,57.1%,.,-7.0%
Cc1ccc(N2CC(C(=O)Nc3ccc(N(C)C)cc3)CC2=O)cc1C (configuration not stated),-23.9%,?,-0.4%,-5.7%,-30.2%[12.7 µM],56.2µM*
Cc1ccc(N(CCCCN2C(=O)c3ccccc3C2=O)C(=O)c2ccc(Cl)s2)cc1,1.6%,7.6%,-0.9%,35.9%,33.2%[59 µM],5.5%
COc1ccc(-c2cc3n(n2)CC(C)(C(=O)NCc2ccccc2)N(Cc2ccc(C)o2)C3=O)cc1 (configuration not stated),3.8%,.,.,.,.,.
COc1ccc2[nH]c(=O)c(CN(Cc3nnnn3Cc3ccco3)C3CCCCC3)cc2c1,0.0%,50.1µM*,?,-26.2%,39.8µM*,?
Cc1ccc(C(=O)N2c3ccccc3CC2C)o1 (configuration not stated),16.0%,?,-16.2%,-13.2%,.,-13.5%
COc1ccccc1CNC(=O)CCC1N=C2c3ccccc3N=C(SCC(=O)NCCc3ccccc3)N2C1=O (configuration not stated),-17.5%,20.6%,.,56.8%,-1.7%[59 µM],-32.3%
COc1ccc(CC(=O)Nc2ccc(OC)c(NC(=O)c3ccco3)c2)cc1,0.0%,-5.4%,-0.2%,31.4%,50.1µM*,-8.8%
COc1ccccc1CCNC(=O)CSc1nnc2ccc(-c3ccncc3)nn12,93.0%,-28.6%,-5.7%,57.6%,50.1µM*,-4.4%[11.4 µM]
SMILES,12-LOX inh,BAZ2B inh,PLK1 PBD block,HP1b binding inh,G9a inh,JMJD2A Tudor inh
CCOc1cccc(CNC(=O)c2cc3n(n2)CC(c2ccc4c(c2)OCO4)OC3)c1 (configuration not stated),59.9%,.,.,.,.,.
C=CCn1c(CC(=O)OC)csc1=Nc1ccc(C(C)=O)cc1,0.5%,?,-3.1%,-11.8%,?,-12.3%
CCC(CC)NC(=O)C1(CCO)CCN(c2ncccn2)C1 (configuration not stated),35.3%,.,.,.,.,.
Cc1ccc(S(=O)(=O)N2C[C@H]3C(=O)C[C@@H](c4ccccc4)N(S(=O)(=O)c4ccc(C)cc4)[C@H]3C[C@H]2c2cccc(C)c2)cc1,4.0%,.,7.0%,.,.,.
O=C(Cn1cncn1)c1ccc(Cl)cc1,.,-9.5%,-11.7%,61.6%,-19.3%,-9.9%
O=c1oc2ccccc2cc1-c1nc(-c2cccnc2)no1,-6.9%,.,.,.,.,.
CCN(CC)S(=O)(=O)c1ccc2[nH]cc(C(=O)NCCc3ccc(OC)c(OC)c3)c(=O)c2c1,-11.5%,-4.0%,2.3%,43.3%,-18.8%[59 µM],-7.2%
COC(=O)c1cccc(Nc2ncnc3sccc23)c1,2.3%,.,-0.4%,53.6%,35.5µM*,-12.0%
Cc1[nH][nH]c(=O)c1C(c1c(C)[nH][nH]c1=O)c1cn(Cc2ccccc2Cl)c2ccccc12,?,?,?,?,14.1µM*,?
Cc1ccc2nc(SCC(=O)N(CC(C)C)c3c(N)n(CC(C)C)c(=O)[nH]c3=O)[nH]c2c1,?,-0.3%,-5.1%,44.2%,?,-1.7%
O=C(CSc1ncccn1)NCCC1=CCCCC1,1.3%,5.2%,-8.8%,22.8%,-12.1%,-6.1%
Cc1ccc(C2C(C#N)=C(N)OC3=C2C(=O)CCC3)cc1 (configuration not stated),-14.8%,.,.,.,.,.
Cc1cc(NC2=CC(=O)C(=O)c3ccccc32)no1,39.8µM*,.,-11.9%,3.1%,.,-17.4%
N=C(CC(O)COc1ccccc1-c1ccccc1)N1CCCCC1 (configuration not stated),1.2%,.,.,.,23.8%[59 µM],.
COCCn1c(C)cc(C2=NNC(=NC3CC3)SC2)c1C,-11.4%,?,-7.2%,6.8%,39.8µM*,-26.3%
Cc1c(C(=O)NCc2c(F)cc(F)cc2F)oc2ccc(S(=O)(=O)N3CCOCC3)cc12,24.8%,6.7%,18.9µM*,-3.5%,2.9%[59 µM],22.4µM*
CCCCCCC1C(C#N)=C(N)OC2=C1C(=O)CCC2 (configuration not stated),31.6µM*,17.3%,-5.6%,42.3%,-46.7%,-12.8%
